Measured values from PubChem BioAssay (Tox21).
Records with an inconclusive call do not appear. The source made the active and inactive calls. Unless noted, the call rests on the fitted dose curve; in most records, active means well fitted curve in the direction sought with a large enough effect in the repeat runs; inconclusive means weak or mixed curves; inactive means no such curve, though single readings can be large; an effect the other way counts as inactive or inconclusive.

How the values were obtained:
[1] = qHTS assay for small molecule agonists of the p53 signaling pathway (AID 651631; calls by dose curve; further: nearly all actives have a fitted effect of over 15% in size)
In short: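 Beta-lactamase reporter activity under p53 response elements was quantified in HCT-116 cells by FRET fluorescence, following 16 h incubation with test compounds at 37 °C and 2 h substrate development at room temperature.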

[2] = qHTS assay for small molecules that induce genotoxicity in human embryonic kidney cells expressing luciferase-tagged ATAD5 (AID 651632); further: nearly all actives have a fitted effect of over 15% in size
In short: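 HEK293T cells carrying luciferase-tagged ATAD5 were given compound or DMSO vehicle and incubated 16 hr at 37C, 5% CO2. Luciferase activity was read after 30 min at room temperature with Amplite; a rise signals genotoxic stress.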

[3] = qHTS assay for small molecule agonists of the p53 signaling pathway - cell viability (AID 651633; calls by dose curve;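 further: p53RE-bla HCT reporter cells with a stable beta-lactamase p53 reporter; series mostly up to about 83 µM; nearly all actives have a fitted effect of over 30% in size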)
In short: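 p53RE-bla cells were treated with compound for 16 hours at 37 C. Cytotoxicity was then measured as CellTiter-Glo luminescence after 30 min at room temperature.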

[4] = qHTS assay for small molecules that induce genotoxicity in human embryonic kidney cells expressing luciferase-tagged ATAD5 - cell viability (AID 651634; calls by dose curve; further: nearly all actives have a fitted effect of over 25% in size)
In short: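 HEK293T cells carrying luciferase-tagged ATAD5, 2,000 cells/well, exposed to compound for 15.5 hr at 37C. Viability read as live-cell protease activity by CellTiter-Fluor fluorescence after 30 min at 37C.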

[5] = qHTS assay for small molecule disruptors of the mitochondrial membrane potential - cell viability (AID 720634; calls by dose curve;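 further: human HepG2 liver cancer cells; series mostly up to about 83 µM; nearly all actives have a fitted effect of over 20% in size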)
In short: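 HepG2 cells, 2,000 per well, attached overnight, then treated 1 hr at 37 C, 5% CO2. Viability read as ATP by CellTiter-Glo luminescence after 30 min at room temperature. Read in the same wells as the m-MPI membrane-potential dye assay.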

[6] = qHTS assay for small molecule disruptors of the mitochondrial membrane potential (AID 720635)
In short: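 HepG2 cells exposed to compound 1 hr at 37C, then Mito-MPS dye 30 min. Ratio read of aggregate (540/590 nm) versus monomer (490/535 nm) fluorescence.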

[7] = qHTS assay to test for compound auto fluorescence at 590 nm (red) in HepG2 cells (AID 720674)
In short: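 HepG2 cells, 2,000 per well in MEM with 10% FBS, attached overnight at 37 C, then got 23 nL compound or DMSO. After 1 hr at 37 C, 5% CO2, red fluorescence was read at 540/590 nm against Rose Bengal sodium as reference.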

[8] = qHTS assay to test for compound auto fluorescence at 535 nm (green) in HepG2 cells (AID 720675)
[9] = qHTS assay to test for compound auto fluorescence at 460 nm (blue) in HEK293 cells (AID 720678)
In short: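 Cells were seeded and left to adhere for 4-5 hr at 37C. Compounds were then pin-transferred. After an overnight incubation at 37C under 5% CO2, intrinsic fluorescence at 405/460 nm was measured and referenced to triamterene.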

[10] = qHTS assay to test for compound auto fluorescence at 590 nm (red) in HEK293 cells (AID 720679)
In short: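 Each well held 2,000 HEK293 cells in medium containing 10% dialyzed FBS. Following 4-5 hr attachment at 37C, 23 nL test compound or DMSO was added; plates sat overnight, and red fluorescence (540/590nm) was recorded.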

[11] = qHTS assay to test for compound auto fluorescence at 535 nm (green) in HEK293 cells (AID 720680)
[12] = qHTS assay to test for compound auto fluorescence at 460 nm (blue) in HEK293 cell free culture (AID 720681)
In short: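 Compounds were added to cell-free DMEM with 10% FBS and fluorescence read directly. The blue channel used 405 nm excitation and 460 nm emission, with triamterene as the reference fluorophore.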

[13] = qHTS assay to test for compound auto fluorescence at 535 nm (green) in HEK293 cell free culture (AID 720682)
In short: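 Each library compound, or DMSO control, is added by pintool to medium alone, comprising DMEM and 10% FBS. Emission at 535 nm following 485 nm excitation is quantified against fluorescein.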

[14] = qHTS assay to test for compound auto fluorescence at 590 nm (red) in HEK293 cell free culture (AID 720683)
In short: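 Cell-free wells of DMEM with 10% FBS received compound, and intrinsic fluorescence was read at excitation/emission 540/590 nm. Values expressed as equivalence to Rose Bengal sodium.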

[15] = qHTS assay to test for compound auto fluorescence at 590 nm (red) in HepG2 cell free culture (AID 720684)
In short: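 Compounds are added to culture medium (MEM, 10% FBS) lacking cells, then fluorescence is read at excitation 540 nm, emission 590 nm, with Rose Bengal sodium as the equivalency standard.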

[16] = qHTS assay to test for compound auto fluorescence at 460 nm (blue) in HepG2 cell free culture (AID 720685)
In short: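 Compound (23 nL) or DMSO pinned into cell-free MEM with 10% FBS; blue fluorescence read at 405/460 nm excitation/emission, expressed as auto-fluorescence equivalency to triamterene.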

[17] = qHTS assay to test for compound auto fluorescence at 535 nm (green) in HepG2 cell free culture (AID 720686)
[18] = qHTS assay to test for compound auto fluorescence at 460 nm (blue) in HepG2 cells (AID 720687)
In short: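 HepG2 cells in MEM with 10% FBS, attached overnight at 37 C, were exposed to compound or DMSO for 1 hr at 37 C, 5% CO2. Blue fluorescence was read at 405/460 nm, with triamterene as reference fluorophore.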

[19] = target: Glucocorticoid receptor (Homo sapiens) (UniProt P04150); assay: qHTS assay to identify small molecule agonists of the glucocorticoid receptor (GR) signaling pathway (AID 720691; active means well fitted activation curve with a large enough effect in the signal ratio in the repeat runs, not every such curve was filed as active; the % refers to the signal ratio)
In short: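 GR-bla HeLa cells carrying a GRE-driven beta-lactamase reporter, exposed to compounds for 18 h at 37 C. Reporter activation read as fluorescence after 2 h with LiveBLAzer B/G FRET substrate at room temperature.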

[20] = target: Glucocorticoid receptor (Homo sapiens) (UniProt P04150); assay: qHTS assay to identify small molecule antagonists of the glucocorticoid receptor (GR) signaling pathway (AID 720692; active means well fitted inhibition curve with a large enough effect in the signal ratio in the repeat runs, not every such curve was filed as active; the % refers to the signal ratio)
In short: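 GR-bla HeLa cells carrying a GRE-driven beta-lactamase reporter received compound after 4 h plating, then dexamethasone (5 nM final). After 18 h at 37C, the FRET substrate was loaded for 2 h at room temperature and fluorescence read.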

Measured: Potency

Chain of Glucocorticoid receptor (Homo sapiens) (P04150 whole entry, looked up): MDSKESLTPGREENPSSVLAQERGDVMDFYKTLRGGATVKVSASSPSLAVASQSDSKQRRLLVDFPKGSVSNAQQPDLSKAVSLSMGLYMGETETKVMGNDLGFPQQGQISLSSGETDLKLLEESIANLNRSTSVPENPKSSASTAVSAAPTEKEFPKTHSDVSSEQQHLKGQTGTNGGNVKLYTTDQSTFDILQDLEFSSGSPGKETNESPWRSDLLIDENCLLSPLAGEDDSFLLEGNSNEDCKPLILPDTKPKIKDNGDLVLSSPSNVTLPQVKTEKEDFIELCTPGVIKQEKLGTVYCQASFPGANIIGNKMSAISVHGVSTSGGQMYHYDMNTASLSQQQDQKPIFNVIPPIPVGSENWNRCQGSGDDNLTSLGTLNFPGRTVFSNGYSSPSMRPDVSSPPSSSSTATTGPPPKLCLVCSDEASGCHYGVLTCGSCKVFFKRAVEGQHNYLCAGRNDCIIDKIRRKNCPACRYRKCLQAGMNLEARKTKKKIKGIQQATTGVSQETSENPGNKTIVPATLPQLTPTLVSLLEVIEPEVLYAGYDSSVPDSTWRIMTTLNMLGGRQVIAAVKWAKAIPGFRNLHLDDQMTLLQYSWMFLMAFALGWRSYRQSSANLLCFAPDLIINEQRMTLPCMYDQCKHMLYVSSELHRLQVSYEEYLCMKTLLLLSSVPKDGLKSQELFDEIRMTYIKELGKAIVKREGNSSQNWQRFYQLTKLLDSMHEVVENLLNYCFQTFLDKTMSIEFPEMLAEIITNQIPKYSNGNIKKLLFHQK

CCCCCCCCP(=O)(O)O
inactive: all assays above

C1CCNCC1
not listed: [19] | [20]
inactive: all other assays above

COc1ccc2c(c1OC)C(=O)O[C@H]2[C@@H]1c2cc3c(cc2CCN1C)OCO3
not listed: [19] | [20]
inactive: all other assays above

CCOC(=O)C1OC1(C)c1ccccc1 (stereo unspecified)
inactive: all assays above

CC(C)(C#N)C(C)(C)C#N
not listed: [19] | [20]
inactive: all other assays above

CC[N+]1(C)CCCC(OC(=O)C(O)(c2ccccc2)c2ccccc2)C1 (stereo unspecified)
inactive: all assays above

Nc1cc(Cl)cc(C(=O)O)c1Cl
not listed: [19] | [20]
inactive: all other assays above

CCCC(C)(COC(N)=O)COC(=O)NC(C)C (stereo unspecified)
not listed: [19] | [20]
inactive: all other assays above

CCCC1CCCCN1 (stereo unspecified)
not listed: [19] | [20]
inactive: all other assays above

CCCC[N+]1(C)[C@@H]2CC(OC(=O)[C@H](CO)c3ccccc3)C[C@H]1[C@@H]1O[C@@H]12 (stereo partly specified)
inactive: all assays above

CCCCC#N
not listed: [19] | [20]
inactive: all other assays above

CCOc1cccc(C2(N3CCN(c4ccccc4)CC3)CCC(C)CC2)c1 (stereo unspecified)
inactive: all assays above

CC(Oc1cccc(Cl)c1)C(=O)O (stereo unspecified)
inactive: all assays above

O=C(O)c1cc(I)cc(I)c1I
inactive: all assays above

OCC1CO1 (stereo unspecified)
inactive: all assays above
